Consider 17 molecules from the supplement of paper PMC7057948, “A genome-wide approach for identification and characterisation of metabolite-inducible systems” (Nature Communications, 2020).

For this assay, the system named is KynR/P_H16_RS14030 L-kynurenine biosensor (pEH136). Description: relative induction of RFP reporter vs primary effector; higher = stronger activation. To be noted: inducer concentration 5 mM; 6 h; Cupriavidus necator H16; minimal medium + 0.4% gluconate. As for the experimental part: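 Orthogonality screen of 21 primary inducers against 21 transcription factor/inducible promoter–mRFP biosensors in C. necator H16 in minimal medium, robotic 96-well format, 5 mM inducer, 30 °C. OD-normalised RFP fluorescence was read 6 h later and expressed as relative induction (%) = 100 × (FL compound − FL uninduced)/(FL primary inducer − FL uninduced); mean of n=4. Cognate pairs (100% by definition) omitted.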
`O=C(O)CCO` [3-hydroxypropanoate]: the “relative induction of RFP reporter” value is -0.395%.

Consider `O=C(O)C1CCCCC1` [cyclohexane-1-carboxylate], for which the “relative induction of RFP reporter” value was 0.977%.

Regarding `O=C(O)c1ccc(O)c(O)c1` [3,4-dihydroxybenzoate], the “relative induction of RFP reporter” value came out at 0.138%. Then `O=c1[nH]c(=O)c2nc[nH]c2[nH]1` [xanthine], with 0.0316%; and `O=C(O)CS(=O)(=O)O` [sulfonatoacetate], with 0.55%. On to `NCCC(=O)O` [β-alanine], for which the “relative induction of RFP reporter” value was -0.589%. As for `C=CC(=O)O` [acrylate], the “relative induction of RFP reporter” value came out at 0.406%.

With `O=CO` [formate], the “relative induction of RFP reporter” value was found to be 0.482%. Take `O=C(O)C(O)C(O)C(=O)O` (configuration not stated) [tartrate]: the “relative induction of RFP reporter” value is 0.0585%. Consider `N[C@@H](Cc1ccccc1)C(=O)O` [L-phenylalanine], for which the “relative induction of RFP reporter” value came out at 1.98%. Turning to `O=C(O)c1ccccc1O` [salicylate], the “relative induction of RFP reporter” value was -0.248%. To `CC(=O)C(C)O` (configuration not stated) [acetoin] belongs 0.0145%. To `OC1OC[C@H](O)[C@H](O)[C@H]1O` (mixture of isomers) [L-arabinose] belongs 0.181%; to `C=C(CC(=O)O)C(=O)O` [itaconate], -0.472%; to `O=C(O)c1ccccc1` [benzoate], -0.112%.

Regarding `O=C(O)C(=O)c1ccccc1` [phenylglyoxylate], the “relative induction of RFP reporter” value was found to be 0.112%.

Turning to `N[C@@H](Cc1ccc(O)cc1)C(=O)O` [L-tyrosine], the “relative induction of RFP reporter” value came to 0.164%.
